Laboratory results taken from PubChem BioAssay (NCATS).
Results filed as inconclusive are left out. Active and inactive are the calls of the source. The call rests on the fitted dose curve; in most records, active means well fitted curve in the direction sought with a large enough effect; inconclusive means small, poorly fitted or top-dose-only effect, or another doubt; inactive means no such curve, though single readings can be large; an effect the other way counts as inactive or inconclusive. Where a SMILES comes first, the peptide text is derived from it. The star is where a group is joined. AMC = Cc1cc(=O)oc2cc(N*)ccc12; Cbz = O=C(OCc1ccccc1)*

Legend:
HACAT = assay: qHTS assay to identify novel small-molecules to repurpose for Merkel cell carcinoma treatment (AID 1296009); conditions: MCC and control cell lines, CellTiter-Glo viability, 72 h; at 44.8 µM (top of the series) unless noted; further: nearly all actives have a fitted effect of over 60% in size
Procedure, shortened: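 Viability readout: ATP luminescence (CellTiter-Glo) after 72 hr drug exposure at 37 degree celsius. Dose-response format was 8 points for NPC and 11 points for MIPE; data normalized to in-plate controls.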

C33A = assay: Primary qHTS to identify gynecologic anti-cancer compounds using libraries of approved drugs and bioactive compounds (AID 1345084); conditions: Gynecologic cancer cell panel viability, ATPlite luminescence, 48 h; series mostly up to 57.5 µM; further: on the % scale 0 is the no-effect control and ±100 the full control effect; nearly all actives have a fitted effect of over 55% in size
Procedure, shortened: (§1)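 Measured: luminescence after ATPlite addition (15 min, RT). Exposure: 48 h, 37 C, 5% CO2.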

CAOV3 = assay: as above; conditions: Gynecologic cancer cell panel viability, ATPlite luminescence, 48 h; series mostly up to 57.5 µM
Procedure, shortened: as §1

CASKI = assay: as above; conditions: Gynecologic cancer cell panel viability, ATPlite luminescence, 48 h; series mostly up to 57.5 µM
Procedure, shortened: as §1

Es-2 = assay: as above; conditions: Gynecologic cancer cell panel viability, ATPlite luminescence, 48 h; series mostly up to 57.5 µM
Procedure, shortened: as §1

HeLa = assay: as above; conditions: Gynecologic cancer cell panel viability, ATPlite luminescence, 48 h; series mostly up to 57.5 µM
Procedure, shortened: as §1

Hek293T = assay: as above; conditions: Gynecologic cancer cell panel viability, ATPlite luminescence, 48 h, control line for the selectivity index; series mostly up to 57.5 µM
Procedure, shortened: as §1

JEG-3 = assay: as above; conditions: Gynecologic cancer cell panel viability, ATPlite luminescence, 48 h; series mostly up to 57.5 µM
Procedure, shortened: as §1

CC1=CC2=C(C)C(=O)[C@](C)(O)[C@H](O)C2=CO1
inactive: outcome (HACAT) | Potency (C33A) | Potency (CAOV3) | outcome (CASKI) | Potency (Es-2) | Potency (HeLa) | Potency (Hek293T) | Potency (JEG-3)

COC(=O)C1C(c2ccc(O)cc2)C(C(=O)O)C1c1ccc(O)cc1 (centres undefined)
inactive: outcome (HACAT) | Potency (C33A) | Potency (CAOV3) | outcome (CASKI) | Potency (Es-2) | Potency (HeLa) | Potency (Hek293T) | Potency (JEG-3)

CC(CC(C)O[C@@H]1O[C@H](CO)[C@@H](O)[C@H](O)[C@H]1O)OC(=O)/C=C/c1ccc(O)cc1 (some centres undefined)
inactive: outcome (HACAT) inactive [at 17.4 µM] | Potency (C33A) | Potency (CAOV3) | outcome (CASKI) | Potency (Es-2) | Potency (HeLa) | Potency (Hek293T) | Potency (JEG-3)

COc1ccc(CC(NC(C)=O)C(=O)O)cc1 (centres undefined)
inactive: outcome (HACAT) | Potency (C33A) | Potency (CAOV3) | outcome (CASKI) | Potency (Es-2) | Potency (HeLa) | Potency (Hek293T) | Potency (JEG-3)

CC1(C)C(=O)CCC2(C)C1C(O)C=C1COC(=O)C12O (centres undefined)
inactive: outcome (HACAT) | Potency (C33A) | Potency (CAOV3) | outcome (CASKI) | Potency (Es-2) | Potency (HeLa) | Potency (Hek293T) | Potency (JEG-3)

NC(=O)[C@@H]1CC[C@H](c2ccc(OCc3ccccc3F)cc2)N1
inactive: outcome (HACAT) | Potency (C33A) | Potency (CAOV3) | outcome (CASKI) | Potency (Es-2) | Potency (HeLa) | Potency (Hek293T) | Potency (JEG-3)

CCC(C)C(=O)O[C@H]1C[C@](C)(O)[C@]23OC(C)(C)[C@H](C[C@H](OC(=O)c4ccccc4)[C@]2(COC(C)=O)[C@H]1OC(=O)C(C)CC)[C@H]3OC(C)=O (some centres undefined)
inactive: outcome (HACAT) inactive [at 17.4 µM] | Potency (C33A) | Potency (CAOV3) | outcome (CASKI) | Potency (Es-2) | Potency (HeLa) | Potency (Hek293T) | Potency (JEG-3)

COc1ccc(C(=O)OC2C3C=COC(OC4OC(CO)C(O)C(O)C4O)C3C3(CO)OC23)cc1OC (centres undefined)
inactive: outcome (HACAT) inactive [at 17.4 µM] | Potency (C33A) | Potency (CAOV3) | outcome (CASKI) | Potency (Es-2) | Potency (HeLa) | Potency (Hek293T) | Potency (JEG-3)

COC(=O)C(CC1(OC(=O)C(C)C)c2ccccc2N2C(=O)C(C)(C)N(O)C21)n1cnc2ccccc2c1=O (centres undefined)
inactive: outcome (HACAT) inactive [at 17.4 µM] | Potency (C33A) | Potency (CAOV3) | outcome (CASKI) | Potency (Es-2) | Potency (HeLa) | Potency (Hek293T) | Potency (JEG-3)

C[C@]1(O)CC[C@@H]2C(C(=O)O)=CO[C@@H](O[C@@H]3O[C@H](CO)[C@@H](O)[C@H](O)[C@H]3O)[C@@H]21
inactive: outcome (HACAT) | Potency (C33A) | Potency (CAOV3) | outcome (CASKI) | Potency (Es-2) | Potency (HeLa) | Potency (Hek293T) | Potency (JEG-3)

Cc1cc(=O)oc2cc(NC(=O)[C@H](CCC(=O)O)NC(=O)[C@H](CC(C)C)NC(=O)[C@H](CC(C)C)NC(=O)OCc3ccccc3)ccc12 (Cbz-Leu-Leu-Glu-{AMC})
inactive: outcome (HACAT) | Potency (C33A) | Potency (CAOV3) | outcome (CASKI) | Potency (Es-2) | Potency (HeLa) | Potency (Hek293T) | Potency (JEG-3)

CC/C=C/C=C/C1(C)OC(CC(CO)OC)=CC1=O (centres undefined)
inactive: outcome (HACAT) | Potency (C33A) | Potency (CAOV3) | outcome (CASKI) | Potency (Es-2) | Potency (HeLa) | Potency (Hek293T) | Potency (JEG-3)

CCc1cc(CC[C@]2(C3CCCC3)CC(O)=C(Cc3nc4nc(C)cc(C)n4n3)C(=O)O2)cc(CC)n1
inactive: outcome (HACAT) | Potency (C33A) | Potency (CAOV3) | outcome (CASKI) | Potency (Es-2) | Potency (HeLa) | Potency (Hek293T) | Potency (JEG-3)

CC(C)=C1CC2[C@](C)(CC[C@@H](OC(=O)C3(C)OC3C)[C@@]2(C)O)CC1=O (some centres undefined)
inactive: outcome (HACAT) | Potency (C33A) | Potency (CAOV3) | outcome (CASKI) | Potency (Es-2) | Potency (HeLa) | Potency (Hek293T) | Potency (JEG-3)

CC(C)N(CCCNC(=O)Nc1ccc(C(C)(C)C)cc1)C[C@H]1O[C@@H](n2ccc3c(N)ncnc32)[C@H](O)[C@@H]1O
inactive: outcome (HACAT) | Potency (C33A) | Potency (CAOV3) | outcome (CASKI) | Potency (Es-2) | Potency (HeLa) | Potency (Hek293T) | Potency (JEG-3)

O=C(OC1C=C(CO)C2C(OC3OC(CO)C(O)C(O)C3O)OC=CC12O)c1ccc(O)cc1 (centres undefined)
inactive: outcome (HACAT) inactive [at 17.4 µM] | Potency (C33A) | Potency (CAOV3) | outcome (CASKI) | Potency (Es-2) | Potency (HeLa) | Potency (Hek293T) | Potency (JEG-3)

C=C1CCC2[C@](C)(CO)CCC[C@@]2(C)[C@@H]1CCC1=CCOC1=O (some centres undefined)
inactive: outcome (HACAT) | Potency (C33A) | Potency (CAOV3) | outcome (CASKI) | Potency (Es-2) | Potency (HeLa) | Potency (Hek293T) | Potency (JEG-3)

C=C(C)[C@@H]1CC[C@]2(C(=O)O)CC[C@]3(C)[C@H](CCC4[C@@]5(C)CCC(=O)C(C)(C)C5C(O)C[C@]43C)C12 (some centres undefined)
inactive: outcome (HACAT) inactive [at 17.4 µM] | Potency (C33A) | Potency (CAOV3) | outcome (CASKI) | Potency (Es-2) | Potency (HeLa) | Potency (Hek293T) | Potency (JEG-3)

CC1=C(C(=O)OC2OC(COC3OC(CO)C(O)C(O)C3O)C(O)C(O)C2O)C(C)(C)CCC1 (centres undefined)
inactive: outcome (HACAT) inactive [at 17.4 µM] | Potency (C33A) | Potency (CAOV3) | outcome (CASKI) | Potency (Es-2) | Potency (HeLa) | Potency (Hek293T) | Potency (JEG-3)

COc1ccc(C(=O)CC(=O)O)c2c1C=CC(C)(C)O2
inactive: outcome (HACAT) | Potency (C33A) | Potency (CAOV3) | outcome (CASKI) | Potency (Es-2) | Potency (HeLa) | Potency (Hek293T) | Potency (JEG-3)

Cc1occc(=O)c1O[C@@H]1O[C@H](CO[C@@H]2OC[C@](O)(CO)[C@H]2O)[C@@H](O)[C@H](O)[C@H]1O
inactive: outcome (HACAT) inactive [at 17.4 µM] | Potency (C33A) | Potency (CAOV3) | outcome (CASKI) | Potency (Es-2) | Potency (HeLa) | Potency (Hek293T) | Potency (JEG-3)

CC1(C)CC[C@]2(C(=O)O[C@@H]3O[C@H](CO)[C@@H](O)[C@H](O)[C@H]3O)CC[C@]3(C)C(=CCC4[C@@]5(C)CC[C@H](O[C@@H]6O[C@H](C(=O)O)[C@@H](O[C@@H]7O[C@H](CO)[C@@H](O)[C@H](O)[C@H]7O)[C@H](O)[C@H]6O)C(C)(C)C5CC[C@]43C)C2C1 (some centres undefined)
inactive: outcome (HACAT) inactive [at 9.27 µM] | activity change, negative = cytotoxicity (C33A) -1.25% [at 11.6 µM] | activity change, negative = cytotoxicity (CAOV3) 6.34% [at 11.6 µM] | activity change, negative = cytotoxicity (CASKI) 0.127% [at 11.6 µM] | activity change, negative = cytotoxicity (Es-2) -4.47% [at 11.6 µM] | activity change, negative = cytotoxicity (HeLa) 6.83% [at 11.6 µM] | activity change, negative = cytotoxicity (Hek293T) 3.96% [at 11.6 µM] | activity change, negative = cytotoxicity (JEG-3) -0.8% [at 11.6 µM]

Cc1cc(C)c2nc(-c3ccccn3)cc(C(=O)Nc3ccc(S(=O)(=O)Nc4onc(C)c4C)cc3)c2c1
inactive: outcome (HACAT) | Potency (C33A) | Potency (CAOV3) | outcome (CASKI) | Potency (Es-2) | Potency (HeLa) | Potency (Hek293T) | Potency (JEG-3)

COC(O)(CC(C)C)C1Oc2cc(C)[nH]c(=O)c2O1 (centres undefined)
inactive: outcome (HACAT) | Potency (C33A) | Potency (CAOV3) | outcome (CASKI) | Potency (Es-2) | Potency (HeLa) | Potency (Hek293T) | Potency (JEG-3)

C[C@]1(C2CCCC2)Cc2cc(OCC(=O)O)c(Cl)c(Cl)c2C1=O
inactive: outcome (HACAT) | Potency (C33A) | Potency (CAOV3) | outcome (CASKI) | Potency (Es-2) | Potency (HeLa) | Potency (Hek293T) | Potency (JEG-3)

COc1cc(O)c(C(=O)O)c(CCc2ccccc2)c1
inactive: outcome (HACAT) | Potency (C33A) | Potency (CAOV3) | outcome (CASKI) | Potency (Es-2) | Potency (HeLa) | Potency (Hek293T) | Potency (JEG-3)

CCOC(=O)COc1ccc2c(c1)C[C@@H](NC[C@H](O)c1cccc(Cl)c1)CC2
inactive: outcome (HACAT) | Potency (C33A) | Potency (CAOV3) | outcome (CASKI) | Potency (Es-2) | Potency (HeLa) | Potency (Hek293T) | Potency (JEG-3)

O=C(NCC(=O)N1CCCC1)Nc1ccc2ccccc2c1
inactive: outcome (HACAT) | Potency (C33A) | Potency (CAOV3) | outcome (CASKI) | Potency (Es-2) | Potency (HeLa) | Potency (Hek293T) | Potency (JEG-3)
